Measured values from ChEMBL document CHEMBL4513216, “Probing the Open Global Health Chemical Diversity Library for Multistage-Active Starting Points for Next-Generation Antimalarials” (ACS Infect Dis, 2020).
About 8,600 (12%) of roughly 69,000 compounds showed an effect of 50% or more. The sample holds strong results, similar compounds and a random draw of the others, so the mix is not that of the screen.

The compounds below were run on Plasmodium berghei (assay: Screen against P. berghei liver stage (PbLuc), transformed with Luciferase, at 10uM). Settings: tested at 10 uM.
Format: functional, HepG2

| SMILES | INHIBITION [%] |
| --- | --- |
| CN(C)c1nccc(C2CCN(C3CCCCC3O)CC2)n1 (configuration not stated) | 27.6 |
| CCn1cc(Cn2cc(Cl)c(N)n2)c(C)n1 | -18.8 |
| CC(C)N1CCC(C(=O)N2CCC(C(O)c3nccn3C)CC2)CC1 (configuration not stated) | 9.41 |
| COc1ccc(Cl)cc1NCc1nc2[nH]c(C)c(C)c(=O)n2n1 | 16 |
| Cn1cc(C2CCCN2C(=O)c2ccc(Br)o2)cn1 (configuration not stated) | 12.2 |
| CCC(=O)N1CCC1c1cc(NC2CCCC2)nc(C)n1 (configuration not stated) | 14.5 |
| Cc1ccc(CN2CCN(c3ncnc4[nH]cnc34)CC2CCO)cc1 (configuration not stated) | 20 |
| Cc1cnccc1CN1CC[C@H](Oc2cccc(F)c2)[C@@](C)(O)C1 | 48.6 |
| Cc1c(NC(C)C(C)C)cccc1C(=O)NCc1ccnn1C (configuration not stated) | 62.7 |
| COc1cccc(CNCc2ccc(NC(=O)NC(C)C)cc2)c1 | 29.4 |
| CN(C)C(=O)c1ccc(C2CCCN2C(=O)CCC2=NNC(=O)CC2)s1 (configuration not stated) | 56.7 |
| c1cncc(CN2Cc3nccn3CC(Cn3cccn3)C2)c1 (configuration not stated) | 30.3 |
| COCC[C@]1(O)CCN(C(=O)C2CCN(C3CCCC3)CC2)C[C@H]1C | 9.63 |
| CN1CCN([C@@H]2CN(C(=O)CCOc3ccccc3)C[C@H]2O)CC1 | 6.08 |
| Cc1nccn1CCC1CCN(c2ccncn2)CC1 | 35.8 |
| COc1ccc(OC)c(C2SCC(=O)Nc3n[nH]cc32)c1 (configuration not stated) | 70.6 |
| Cn1cnc2cc(CCC(=O)Nc3nc[nH]n3)ccc21 | 39.2 |
| CN(C)C(=O)N1Cc2nnn(C)c2C(COCc2cccnc2)C1 (configuration not stated) | 27.6 |
| C[C@H]1C(=O)NC[C@H]2CN(Cc3cccc(F)c3)C[C@H]21 | 23.5 |
| O=C(COc1ccccc1)N1C[C@@H](O)[C@H](N2CCCC2)C1 | 37 |
| COc1ccc(CN2CCCn3cnc(COC(C)C)c3C2)cc1 | 56.7 |
| OC(CN1CCN(CC2CCCCC2)CC1)c1ccccc1 (configuration not stated) | 93.8 |

| SMILES | INHIBITION [%] |
| --- | --- |
| CCn1nc2c(cc1=O)CN(Cc1nc(-c3ccoc3)no1)CC2 | 42.1 |
| Cc1c(C2c3nc[nH]c3CCN2CCOCc2ccccc2)cnn1C (configuration not stated) | 27.5 |
| COc1ccccc1C(=O)NCC(c1cccn1C)N1CCOCC1 (configuration not stated) | 44.9 |
| COCC1CN(C(=O)COc2ccccc2)Cc2cn(C)nc21 (configuration not stated) | 11.5 |
| Cc1cc(Nc2cnccn2)cc(C2CCCN2)n1 (configuration not stated) | 21.7 |
| Cc1cc(-c2cnc(NCc3ccccn3)nc2C(C)C)on1 | 24.4 |
| CCc1ncc(CN2CCN(CCOC)CC2)cn1 | 11.1 |
| CN(C)c1nccc(N(C)C2CCCCC2)n1 | 25.5 |
| Cn1cc(C2CCCN2C(=O)c2ccc(NC3CC3)nc2)cn1 (configuration not stated) | 22.25 |
| c1ccc(Cc2noc(CN3CCOC(Cn4cccn4)C3)n2)cc1 (configuration not stated) | 24 |
| c1cncc(CN2CCC(c3csc4nccn34)CC2)c1 | 3.295 |
| CCSCc1csc(-c2ccc(S(C)(=O)=O)cc2)n1 | -35.8 |
| Cc1ccccc1-n1cc(CN(C)C(=O)CC2C(=O)NCCN2C)cn1 (configuration not stated) | 42.3 |
| COc1cc(C(=O)N(C2CC2)C2CC(=O)NC2=O)ccc1C (configuration not stated) | 31 |
| CCCN1C[C@@H]2CC[C@H]1CN(Cc1ccc(Cn3cccn3)cc1)C2 | -27.5 |
| CC(C)Cc1cc(NC(=O)c2n[nH]c3ccccc23)n(C)n1 | 56.6 |
| O=C(c1ncccn1)N1C[C@@H]2CN(CC3CC3)CCO[C@@H]2C1 | 31.9 |
| CC1CCN(c2cc(CCC3CCCN3)ncn2)CC1 (configuration not stated) | 34 |
| CC(C)CC(NC(=O)Nc1ccc(F)c(Cl)c1)C(=O)O (configuration not stated) | -20.3 |
| CC(=O)N1CC[C@H]2OCC[C@@H](C(=O)Nc3cccnc3C)[C@H]2C1 | -14.2 |
| O=c1c2c[nH]c(N3CCOCC3)nc-2cn1C1CCS(=O)(=O)C1 (configuration not stated) | 24 |
| Cc1cc(Nc2ccc(F)cn2)cc(C2CCCN2)n1 (configuration not stated) | 34.9 |

| SMILES | INHIBITION [%] |
| --- | --- |
| COc1ccc(F)cc1C(=O)N1CCCC(CNS(C)(=O)=O)C1 (configuration not stated) | -38.7 |
| Cc1c(Cn2ccnc2-c2cc(CN(C)C)cs2)cnn1C | 23.5 |
| CS(=O)(=O)N1CC2(CCCN(C3COC3)C2)Cc2ccccc21 (configuration not stated) | 28.4 |
| COc1cccc(-c2nc(CNCCn3cccn3)cs2)c1 | 31.8 |
| Cn1nnc2c1CCN(Cc1ccccc1)C2COCC1CC1 (configuration not stated) | 33.5 |
| O=C(c1ccc(N2CCCCCC2)nn1)N1CCc2ccccc21 | -30 |
| CCc1oc(C(=O)N2CCC(N(CC)C(C)=O)C2)cc1CN(CC)CC (configuration not stated) | 19.4 |
| CC(C)c1nc(CN2CCc3onc(-c4cccc(F)c4)c3C2)no1 | 84.1 |
| CCSc1nnc([C@@H](N)CC(C)C)o1 | -4.56 |
| O=C(O)c1ccccc1-n1cc(CN2CCOC(c3cc[nH]n3)C2)cn1 (configuration not stated) | 20.7 |
| CC(C)=CCN1CCN(C(=O)c2cc(C(C)C)on2)[C@H]2CS(=O)(=O)C[C@H]21 | 17.7 |
| Cc1cc(C(=O)NCC(O)c2c(Cl)cccc2Cl)nn1C (configuration not stated) | 25.2 |
| COCC1CC2(CCN(CC3CC3)CC2)CN1c1ncccn1 (configuration not stated) | 18.2 |
| O=C1C(N2CCOCC2)CCCN1Cc1cccc(C(F)(F)F)c1 (configuration not stated) | 50.8 |
| C[C@H](NC(=O)c1cccc(CCC(C)(C)O)c1)C(N)=O | 10.3 |
| Cc1nn(C)c2nc(N3CCC(C(O)Cc4ccccc4)CC3)sc12 (configuration not stated) | 75.1 |
| O=C1NCC2=Nc3ccccc3NC(c3ccccc3)C12 (configuration not stated) | 7.92 |
| COc1cccc(F)c1CN1CCC(c2nc(C)cc(C)n2)C1 (configuration not stated) | 43.45 |
| COCc1nc(CNC2CCCC(C)(C)C2)no1 (configuration not stated) | 25.1 |
| CNC(=O)c1cc(-c2ccccc2)nc2ncnn12 | 49 |
| Cc1ccc(C)c(-n2cc(CN3CC[C@@H](O)C3)c(-c3ccccc3)n2)c1 | 39.9 |
| Cc1ccsc1CNCC1CCCN1c1cccnn1 (configuration not stated) | -36.25 |

| SMILES | INHIBITION [%] |
| --- | --- |
| CC(NC(=O)N(C)Cc1ccncc1)c1cn(-c2ccccc2)nn1 (configuration not stated) | 60.1 |
| Cc1cccc(OCCNC(=O)CN2CCN(C)CC2C)c1 (configuration not stated) | -43.415 |
| CCCc1cc(=O)[nH]c(-c2ccccc2CN(C)CCC(C)C)n1 | 36.6 |
| Cc1nn(C)c(Cl)c1C1CCCN1C(=O)c1ccnc(N(C)C)c1 (configuration not stated) | -65.3 |
| CC(NC(=O)NCCCO)c1ccc2c(c1)OCCO2 (configuration not stated) | 52.1 |
| O=C(C1CC=CC1)N1C[C@H]2CN(Cc3ccncc3)C(=O)[C@H]2C1 | 56.6 |
| CN1CC(=O)N(c2ccsc2)CC12CCN(S(=O)(=O)c1ccccc1)C2 (configuration not stated) | -41.4 |
| CN1CCN(C2COC3(CCN(Cc4ccc(F)cc4)CC3)C2)CC1 (configuration not stated) | 54.4 |
| COC[C@@]12CCO[C@@H]1CCN(Cc1ccccc1OC)C2 | 51.2 |
| O=C(NCc1ccco1)[C@@H]1CCO[C@@H]2CCN(CC3CC3)C[C@@H]21 | 67.2 |
| CCCc1nc(NCCc2ccccc2)c2c(n1)c(C)nn2CC | 43.7 |
| O=C(COCC(=O)N1CCCCCC1)NCc1cccc(Br)c1 | 14.1 |
| COc1cccc(OC2CN(C(=O)C3CCCN(C(=O)N(C)C)C3)C2)c1 (configuration not stated) | 42.6 |
| COc1ccccc1CN1CC[C@H]2C[C@@H](C(=O)N3CCCC3)O[C@H]2C1 | -16.6 |
| O=C(COc1ccc(C(F)(F)F)cc1)N1CCOCC1c1ncon1 (configuration not stated) | 11.9 |
| CC(=O)N(Cc1noc(C)n1)C1CCN(CC(=O)N(C)C2CC2)C1 (configuration not stated) | 7.3 |
| CSC1(CNC(=O)N(C)Cc2sccc2C)CCOCC1 | 43.4 |
| COCCN1CCC2(CC1)CN(C(=O)C1CC1)c1ccc(F)cc12 | 34.6 |
| CCOCCN1C[C@@H]2CCCO[C@@H]2[C@H](NC(=O)c2cnoc2C)C1 | 32.1 |
| Cc1cccc(NC2CCN(C(=O)Nc3cc(F)cc(F)c3)CC2)n1 | 90 |
| CNC(=O)COc1cccc(CNC(=O)c2c(C)noc2C(C)C)c1 | 37.4 |
| Cn1nc2c(cc1=O)CN(c1ncnc3sccc13)CC2 | 42.3 |

| SMILES | INHIBITION [%] |
| --- | --- |
| CC(C)NC(=O)c1nc(Cn2c(C(F)(F)F)nc3ccccc32)no1 | 43.9 |
| COc1ccc(CCNc2cc(-c3nc(C)no3)ccn2)cc1OC | 10.8 |
| Cc1nsc(N2CCN(C(=O)Nc3ccc4[nH]ccc4c3)CC2)n1 | 25.5 |
| Cn1ccnc1Sc1ncc(C(=O)N2CCCCC2)cc1Cl | 27.6 |
| c1ccc2c(c1)CCN(c1ncnc3sc4c(c13)CCNC4)C2 | 38.2 |
| CCn1cnnc1CNC(=O)N1CCOC(c2ccc(Cl)cc2)C1 (configuration not stated) | 27.5 |
| Cc1ccnc(NCCNC(=O)CCNC(=O)c2ccccc2F)c1 | 57 |
| CN(C)CC(=O)N1CCCC1c1cncc(Oc2ccc(F)cc2)n1 (configuration not stated) | 53 |
| CC(C)CC(=O)N1CCC(c2nnc3n2CCCCC3)CC1 | -16.5 |
| CC1CN(C)CCN1C(=O)c1ccn(-c2ccc(F)cc2)n1 (configuration not stated) | 56.6 |
| Cc1cccc(CN2CCC3(CCN(c4cccnc4)C3=O)C2)n1 (configuration not stated) | 58.8 |
| CN1CCN(Cc2c(-c3ccco3)[nH]c3ncccc23)CC1 | -0.371 |
| COc1cccc(-c2noc(CN3CCOCC3C)n2)c1 (configuration not stated) | -7.35 |
| Cc1cnn(CC2CCCN2Cc2noc(C3CC3)n2)c1 (configuration not stated) | 37.9 |
| Cc1ccc(-c2cc(CNC(=O)N3CCCN(C)CC3)on2)cc1 | 35.9 |
| COc1cccc([C@@H]2N[C@H](c3nccs3)Cc3ccsc32)c1OC | 49.2 |
| Cc1noc(C2CCCN(C(=O)c3cc(Cl)c(Cl)n3C)C2)n1 (configuration not stated) | 51.4 |
| CCOCc1ccc(CNC(=O)N2CCC(C(N)=O)C2)cc1 (configuration not stated) | 25.6 |
| COC(=O)CNC(=O)CCc1cc(Br)cs1 | 7.19 |
